Records with an inconclusive call do not appear. A number with no mark means an inactive call. Active and inactive are the calls of the source. Calls come from the whole dose curve; as a rule, active = well fitted inhibition curve with a large enough effect; inconclusive = small, poorly fitted or top-dose-only effect; inactive = no such curve, though single readings can be large or run the other way. Where a SMILES comes first, the peptide text is derived from it. [ ]: non-standard residue; d: D form. The star is where a group is joined. Cbz = O=C(OCc1ccccc1)*; Nva = CCC[CH](N)C(=O)O
tested on: zebrafish ABCB5 (Abcb5) multidrug transporter; assay: qHTS for characterization and localization of zebrafish homologs of the human ABCB1 multidrug transporter: ABCB5 transfected cells; settings: CellTiter-Glo luminescence viability, 72 h; series mostly up to 46.1 µM
Excerpt: The zebrafish has emerged as a potential model to study the blood-brain barrier (BBB) given its similarities with mammalian systems. However, little information has been available with regard to homologous ATP-binding cassette transporters expressed at the zebrafish BBB. Two transporters that are highly expressed at the human BBB are P-glycoprotein (P-gp, encoded by the ABCB1 gene) and ABCG2 (encoded by the ABCG2 gene). In this study, we focus on characterization of P-gp homologs in the zebrafish, which has two genes that are homologous to human ABCB1 - abcb4 and abcb5. We generated stably-transfected cell lines to determine their substrate specificities. […] Zebrafish abcb4 also colocalized with claudin 5 expression in brain endothelial cells.
A high-throughput screen was performed as previously described on empty vector transfected cells, P-gp-overexpressing MDR-19 cells and cells transfected with full-length zebrafish abcb4 (ZF Abcb4) or abcb5 (ZF Abcb5). Briefly, cells were plated into 1536-well plates at a density of 500 cells/well in 5 uL media. P-gp substrate compounds (approximately 90) selected from our previous study were then added at varying concentrations using a 1536-head pin tool (Kalypsis, San Diego, CA) and plates were incubated at 37C in 5% CO2 for 72 h. CellTiter-Glo reagent (Promega) was dispensed into the wells, incubated for 5 min and luminescence was read on a ViewLux instrument (Perkin-Elmer).
Cytotoxic compounds were defined as those that yielded a curve class of -1.1, -1.2, -2.1, -2.2, -2.3, or -2.4, a maximum response of >50% and an AC50 of < 10 uM. All compounds from screening analysis were tested in Vector (empty vector control), MDR-19 (P-gp overexpressing), zebrafish abcb4 (ZF Abcb4) and abcb5 (ZF Abcb5) expression cell lines.
1. Tobie D Lee, Olivia W Lee, Kyle R Brimacombe, Lu Chen, Rajarshi Guha, Sabrina Lusvarghi, Bethilehem G Tebase, Carleen Klumpp-Thomas, Robert W Robey, Suresh V Ambudkar, Min Shen, Michael M Gottesman, Matthew D Hall. A High-Throughput Screen of a Library of Therapeutics Identifies Cytotoxic Substrates of P-glycoprotein. Mol Pharmacol. 2019, Nov;96(5):629-640.

Structure (SMILES)	Potency	activity, negative = inhibition
CN(C)CCN(C)C(=O)c1ccc(NC(=O)Nc2ccc(-c3nc(N4CCOCC4)c4ccn(CC(F)(F)F)c4n3)cc2)cc1	2350 nM (active)	
COc1cc2c(NC3CCN(C(C)C)CC3)nc(N3CCCN(C)CC3)nc2cc1OCCOCCN(C)C	inactive	
CCS(=O)(=O)c1cccc(-c2cc(C(=O)NC3CCN(C)CC3)c(C)c3[nH]c4ncc(C)cc4c23)c1	inactive	
N=C(N)c1ccc(OCCCCCOc2ccc(C(=N)N)cc2)cc1	13200 nM (active)	
CC1(C)CC(NC(=O)C(=O)Nc2ccc(Br)cc2)CC(C)(C)N1	inactive	
C[C@@H](Oc1cc(-n2cnc3ccc(CN4CCN(C)CC4)cc32)sc1C(N)=O)c1ccccc1C(F)(F)F	4180 nM (active)	
CCc1cccc(CC)c1NC(=O)N1Cc2[nH]nc(NC(=O)c3ccc(N4CCN(C)CC4)cc3)c2C1	inactive	
COc1cc2c(NC3CCN(C(C)C)CC3)nc(N3CCCN(C)CC3)nc2cc1OCCCN1CCCC1	inactive	
CCN(CCCO)CCCOc1ccc2c(Nc3cc(CC(=O)Nc4cccc(F)c4)[nH]n3)ncnc2c1	inactive	
COc1cc(C(=O)NC2CCN(C)CC2)ccc1Nc1ncc2c(n1)N(C1CCCC1)CC(F)(F)C(=O)N2C	1180 nM (active)	
CC[C@@H]1C(=O)N(C)c2cnc(Nc3ccc(C(=O)NC4CCN(C)CC4)cc3OC)nc2N1C1CCCC1	1320 nM (active)	
C/C=C1/NC(=O)C2CSSCCC=CC(CC(=O)NC(C(C)C)C(=O)N2)OC(=O)C(C(C)C)NC1=O (stereo not given)	2090 nM (active)	
Cc1[nH]c2ccccc2c1CCNCc1ccc(/C=C/C(=O)NO)cc1	590 nM (active)	
CCn1nnc2c(N3CCOCC3)nc(-c3ccc(NC(=O)Nc4ccc(C(=O)N5CCN(C)CC5)cc4)cc3)nc21	1870 nM (active)	
CN(C)C1CCN(C(=O)c2ccc(NC(=O)Nc3ccc(-c4nc(N5CCOCC5)nc(N5CCOCC5)n4)cc3)cc2)CC1	7430 nM (active)	
CC(=O)C1(O)Cc2c(O)c3c(c(O)c2C(OC2CC(N)C(O)C(C)O2)C1)C(=O)c1c(O)cccc1C3=O (stereo not given)	59 nM (active)	
Cc1cc(Nc2cc(NC(=O)c3c(Cl)cccc3Cl)ccn2)nc(N)n1	7430 nM (active)	
Cc1ccc(-c2ncn(-c3ccc(Nc4nccc(-c5cccc(N6CCOCC6)c5)n4)cc3)n2)cn1	5900 nM (active)	
Cc1ccc(C(=O)N(CCCN)[C@@H](c2oc3cc(Cl)ccc3c(=O)c2Cc2ccccc2)C(C)C)cc1	23500 nM (active)	
CCCC(C=O)NC(=O)C(CC(C)C)NC(=O)C(CC(C)C)NC(=O)OCc1ccccc1 (stereo not drawn) (Cbz-Leu-Leu-[Nva]-aldehyde; configuration not given here)	1870 nM (active)	

Structure (SMILES)	Potency	activity, negative = inhibition
Cc1cc(N)c2ccccc2[n+]1CCCCCCCCCC[n+]1c(C)cc(N)c2ccccc21	8330 nM (active)	
C[C@@H]1O[C@@H](O[C@H]2[C@@H](OC(=O)[C@]34CCC(C)(C)CC3C3=CCC5[C@@]6(C)C[C@H](O)[C@H](O[C@@H]7O[C@H](CO)[C@@H](O)[C@H](O)[C@H]7O[C@@H]7OC[C@@H](O)[C@H](O)[C@H]7O)[C@@](C)(C(=O)O)C6CC[C@@]5(C)[C@]3(C)CC4)OC[C@H](O)[C@@H]2O)[C@H](O)[C@H](O)[C@H]1O[C@@H]1OC[C@@H](O)[C@H](O)[C@H]1O (stereo not given in full)		-6.88% [at 8.96 µM]
CC[C@@H]1C(=O)N(C)c2cnc(Nc3ccc(C(=O)NC4CCC(N5CCN(CC6CC6)CC5)CC4)cc3OC)nc2N1C(C)C (stereo not given in full)	1320 nM (active)	
CC(=O)OC1C(=O)C2(C)C(O)CC3OCC3(OC(C)=O)C2C(OC(=O)c2ccccc2)C2(O)CC(OC(=O)C(O)C(NC(=O)c3ccccc3)c3ccccc3)C(C)=C1C2(C)C (stereo not given)	inactive	
C#Cc1cccc(Nc2ncnc3cc(OC)c(OCCCCCCC(=O)NO)cc23)c1	8330 nM (active)	
C=CCn1c(=O)c2cnc(Nc3ccc(N4CCN(C)CC4)cc3)nc2n1-c1cccc(C(C)(C)O)n1	2350 nM (active)	
COC[C@H](NC(=O)c1cnc(C)s1)C(=O)N[C@@H](COC)C(=O)N[C@@H](Cc1ccccc1)C(=O)[C@@]1(C)CO1	166 nM (active)	
CCN(CC)Cc1ccc(C(=O)N(CCc2ccccc2OC)[C@@H]2CCNC2)cc1	inactive	
CC(=O)O[C@@H]1C[C@H](O)[C@@]23CO[C@@H](O)C1(C)[C@@H]2C[C@@H](O)[C@]1(C)[C@@H]3C(=O)[C@H](OC(C)=O)[C@@]2(C)[C@H](c3ccoc3)C[C@H]3O[C@]321	1050 nM (active)	
C=CCNC1=C2CC(C)CC(OC)C(O)C(C)/C=C(\C)C(OC(N)=O)C(OC)/C=C/C=C(\C)C(=O)NC(=CC1=O)C2=O (stereo not given)	11800 nM (active)	
C=C1CO[C@@]2(O[C@H]3CC4C5CC=C6C[C@@H](O)C[C@@H](O[C@@H]7OC[C@H](O)[C@H](O[C@@H]8OC[C@@H](O)[C@H](O)[C@H]8O)[C@H]7O[C@@H]7O[C@@H](C)[C@H](OC(C)=O)[C@@H](OC(C)=O)[C@H]7OC(C)=O)[C@]6(C)C5CC[C@]4(C)[C@@H]3[C@@H]2C)[C@@H](O)[C@H]1OC1OC(C)C(O)C(O)C1O (stereo not given in full)		3.83% [at 8.96 µM]
COCCn1c2c([n+](Cc3cnccn3)c1C)C(=O)c1ccccc1C2=O	93.5 nM (active)	
CN(C)C/C=C/C(=O)Nc1cccc(C(=O)Nc2ccc(Nc3nccc(-c4cccnc4)n3)cc2)c1	14800 nM (active)	
NC(=O)Nc1cc(-c2ccc(CN3CCOCC3)c(F)c2)sc1C(=O)N[C@H]1CCCNC1	1480 nM (active)	
CCC(C)C(=O)OC1CC(O)C23C4OCC5(C(O)CC2C1(C)C(O)O4)C3C(=O)C(O)C1(C)C(O)(c2ccoc2)CC2OC251 (stereo not given)	inactive	
CC[C@@]1([C@@H]2O[C@@H]([C@H]3O[C@@](O)(CO)[C@H](C)C[C@@H]3C)C[C@@H]2C)CC[C@H]([C@]2(C)CC[C@]3(C[C@H](O)[C@@H](C)[C@@H]([C@@H](C)[C@@H](OC)[C@H](C)C(=O)O)O3)O2)O1	2640 nM (active)	
CC(C)C[C@@H](C=O)NC(=O)[C@H](CC(C)C)NC(=O)[C@H](CC(C)C)NC(=O)OCc1ccccc1 (Cbz-Leu-Leu-Leu-aldehyde)	1180 nM (active)	
NC(=O)Nc1cc(-c2cccc(F)c2)sc1C(=O)N[C@H]1CCCNC1	662 nM (active)	
COc1cc(N2CCC(O)CC2)ccc1Nc1nc(Nc2ccccc2S(=O)(=O)C(C)C)c2[nH]cnc2n1	inactive	
C#CCN(Cc1cc2c(=O)n(C)c(CN3CCN(C)CC3)nc2cc1Cl)c1ccc(C(=O)NCc2cccnc2)cc1	inactive	

Reference: PubChem BioAssay AID1508633 (National Center for Advancing Translational Sciences (NCATS), 2021)
